Screening data (PubChem)
IL-1B inflam inh: inhibitors of inflammasome signaling (IL-1 beta secretion) | THP-1 LPS/ATP IL-1B secretion, AlphaLISA, 16 h; active compounds read low | activity change, % at 57.5 µM | actives 4.7% (n = 360,000) | AID 743279; in the data active = activity change below about -50%; inconclusive = mostly about -30% to -49%; also: % is scaled to controls: 0 for no effect and ±100 for the full control effect
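Secreted IL-1B measured by AlphaLISA bead assay after 16 h compound exposure of THP-1 cells; compounds (final up to 57.5 uM) added 1 h before LPS (250 ng/mL) and ATP (1.25 mM) stimulation; lower signal means less secretion.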
HepG2 viability: kills HepG2 cells in TGF-b inhibitor counter-screen; HepG2 CAGA-GFP viability, ATP luminescence, 18 h; actives 0.76% (n = 410,000); AID 588856; Potency, µM (top dose mostly 46.1 µM), for the others: at the highest dose activity change, negative = cytotoxicity, actives largely listed as cytotoxic; also: potency is read from the fitted curve at half-maximal effect
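CellTiter-Glo luminescence gave cytotoxicity after 18 hours at 37 degrees C. The cells were HepG2 CAGA-GFP in 1% FBS DMEM, stimulated with 500 pg/mL TGF-beta after compound addition. %Activity was normalised to no-cell wells (complete cell-killing) and DMSO (no toxicity), and curves were fitted and classified.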
TGFb inhibitor: TGF-b pathway inhibition; Potency, µM (titrated, usually from 46.1 µM), without a hit: at the top dose activity, negative = inhibition, most hits filed as inhibitors; HepG2 CAGA-GFP TGF-b/SMAD3 reporter, GFP fluorescence, 18 h; TGF-beta stimulated, 500 pg/mL final; actives 1.2% (n = 410,000); also: potency is read from the fitted curve at half-maximal effect; % is scaled to controls: 0 for no effect and ±100 for the full control effect; nearly all actives have a fitted effect of over 65% in size
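HEPG2 CAGA-GFP, 1000 cells/well; 2 h settle, 37 C; cpd via pin tool; TGF-b 500 pg/mL final; 18 h, 37 C; GFP imaging ex488/em500-530; %Activity normalised to -TGF-b and +DMSO controls; CRC fit, curve class.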
DT40 TDP1 no CPT: qHTS for Inhibitors of human tyrosyl-DNA phosphodiesterase 1 (TDP1): qHTS in cells in absence of CPT | Potency, µM (doses to about 46.2 µM), for inactives: at the highest dose activity change, negative = growth inhibition, actives largely listed as inhibitors | DT40 Tdp1-/- hTDP1 cells, no CPT, ATP luminescence, 48 h | AID 686978, 2013 | actives 15% (n = 420,000); also: potency is read from the fitted curve at half-maximal effect; % is scaled to controls: 0 for no effect and ±100 for the full control effect; nearly all actives have a fitted effect of over 55% in size
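Seeded 400 DT40-hTDP1 cells/well (vehicle DMSO, no 20 nM CPT); pinned compounds; ≥48 hr at 37 °C; CellTiter-Glo luminescence as viability measure.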
TDP1 block: blocks human tyrosyl-DNA phosphodiesterase 1; Potency, µM (highest dose often 130 µM), inactives show top-dose activity change, negative = inhibition, most hits filed as inhibitors; Q9NUW8; AID 485290; actives 0.28% (n = 350,000); recombinant TDP1, AlphaScreen DNA substrate cleavage; also: potency is read from the fitted curve at half-maximal effect; % is scaled to controls: 0 for no effect and ±100 for the full control effect; nearly all actives have a fitted effect of over 40% in size
Target sequence (Q9NUW8 whole entry, looked up): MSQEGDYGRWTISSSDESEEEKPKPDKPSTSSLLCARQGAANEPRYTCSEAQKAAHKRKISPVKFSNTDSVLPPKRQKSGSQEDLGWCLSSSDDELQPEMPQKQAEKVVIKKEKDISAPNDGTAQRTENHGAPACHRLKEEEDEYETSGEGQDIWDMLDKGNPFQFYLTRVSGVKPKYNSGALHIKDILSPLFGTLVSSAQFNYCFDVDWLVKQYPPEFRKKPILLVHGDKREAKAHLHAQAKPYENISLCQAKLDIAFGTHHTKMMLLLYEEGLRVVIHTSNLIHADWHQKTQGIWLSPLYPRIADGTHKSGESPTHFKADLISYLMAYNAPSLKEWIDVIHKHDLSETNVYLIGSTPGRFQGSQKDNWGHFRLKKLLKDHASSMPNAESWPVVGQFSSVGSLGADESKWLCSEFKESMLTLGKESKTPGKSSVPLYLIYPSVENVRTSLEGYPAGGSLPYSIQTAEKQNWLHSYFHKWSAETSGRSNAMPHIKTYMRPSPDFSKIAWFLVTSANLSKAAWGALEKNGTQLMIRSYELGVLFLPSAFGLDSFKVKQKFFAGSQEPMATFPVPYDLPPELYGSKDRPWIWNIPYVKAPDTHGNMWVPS
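Tdp1 1 nM final; 15 min RT w/ cpd; substrate 15 nM, 5 min; beads 10 ug/ml, 10 min; AlphaScreen read. Neg ctrl: no enzyme.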
DT40 TDP1 CPT: DT40-hTDP1 cell growth loss with CPT. Potency, µM (highest dose often 46.2 µM), for inactives: at the highest dose activity change, negative = growth inhibition, most hits filed as inhibitors. actives 12% (n = 420,000). chicken DT40 Tdp1-/-;hTDP1 cells + 20 nM CPT, ATP luminescence, 48 h. AID 686979; also: potency is read from the fitted curve at half-maximal effect; % is scaled to controls: 0 for no effect and ±100 for the full control effect; nearly all actives have a fitted effect of over 55% in size
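Cell growth measured by CellTiter-Glo luminescence after a minimum 48 h, 37 C compound exposure with 20 nM CPT in Tdp1-knockout DT40 cells stably expressing hTDP1, seeded 400/well; qHTS titration format.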
* marks the source's active call; other numbers are inactive results. A selection: hits, their analogues and other compounds. The true share with any hit is near 18%. Unless noted, calls follow the shape of the dose curve; as a rule, active = well fitted curve in the direction sought with a large enough effect; inconclusive = small, poorly fitted or top-dose-only effect, or another doubt; inactive = no such curve, though single readings can be large; an effect the other way counts as inactive or inconclusive.

For CCc1c(C)nc(SCC(=O)c2cccs2)c(C#N)c1C the results were IL-1B inflam inh -99*, HepG2 viability -16%, TGFb inhibitor -6%, DT40 TDP1 no CPT inconclusive, TDP1 block 0% and DT40 TDP1 CPT inconclusive.
Screening CC(C(=O)c1ccccc1)[n+]1ccc(Cl)c2ccc(Cl)cc21 (stereo not drawn) returned HepG2 viability -8%, TGFb inhibitor -6%, DT40 TDP1 no CPT inconclusive and DT40 TDP1 CPT inconclusive.
`CCOc1ccc(S(=O)(=O)N2CCN(C(=O)Cc3ccc(S(=O)(=O)N4CCOCC4)s3)CC2)cc1` gave IL-1B inflam inh -13, HepG2 viability -8%, TGFb inhibitor inconclusive, DT40 TDP1 no CPT 23µM*, TDP1 block 2% and DT40 TDP1 CPT inconclusive.
`COc1cccc(-c2nc(C(N)=O)c3c(n2)n(-c2ccc4c(c2)OCO4)c(=O)n3C)c1OC` gave HepG2 viability -28%, TGFb inhibitor 10% and TDP1 block 5%.
Screening O=[S+]1([O-])N=C(Oc2cccnc2)c2ccccc21 returned TDP1 block 1%.
`COc1ccc(CN2C(=O)CCC2(C)c2nnnn2-c2c(C)cccc2C)cc1OC` (stereo not drawn) gave IL-1B inflam inh 0, DT40 TDP1 no CPT 18µM* and DT40 TDP1 CPT 16µM*.
Screening CCc1cccc2c(C(O)c3c[nH]c4ccccc34)c[nH]c12 (stereo not drawn) returned HepG2 viability -80%, TGFb inhibitor inconclusive, DT40 TDP1 no CPT 11µM* and DT40 TDP1 CPT 4.5µM*.
Screening O=C1CCCN1CCC1CCN(C2CC(=O)N(c3ccc(F)cc3)C2=O)CC1 (stereo not drawn) returned IL-1B inflam inh 20, HepG2 viability -10%, TGFb inhibitor 0%, DT40 TDP1 no CPT 21µM*, TDP1 block 3% and DT40 TDP1 CPT 18µM*.
COc1ccc(N2CCN(C(=O)c3ccc(C)c(Cl)c3)CC2)cc1 was read as IL-1B inflam inh -9, HepG2 viability -10%, TGFb inhibitor -14%, DT40 TDP1 no CPT 18µM*, TDP1 block 7% and DT40 TDP1 CPT inconclusive.
For CCOC(=O)N1CCN(C(=O)c2oc3ccc(S(=O)(=O)N(CC)CC)cc3c2C)CC1 the results were IL-1B inflam inh 53, HepG2 viability 3%, TGFb inhibitor -6%, DT40 TDP1 no CPT inconclusive and DT40 TDP1 CPT inconclusive.
Screening CCCn1cc2c(c1-c1cccc(C)c1)c(=O)n(C)c(=O)n2C returned IL-1B inflam inh 7, HepG2 viability 3%, TGFb inhibitor 3%, DT40 TDP1 no CPT inconclusive, TDP1 block -1% and DT40 TDP1 CPT inconclusive.
`Cc1ccccc1N1CCN(c2ccc(NC(=O)C3CCCCC3C(=O)O)cc2)CC1` (stereo not drawn) gave IL-1B inflam inh -3, HepG2 viability -3%, TGFb inhibitor -35%, DT40 TDP1 no CPT 9.2µM*, TDP1 block 5% and DT40 TDP1 CPT inconclusive.
`CC(CCc1ccccc1)NS(=O)(=O)c1ccccc1Cl` (stereo not drawn) gave IL-1B inflam inh 6, HepG2 viability -11%, TGFb inhibitor -16%, DT40 TDP1 no CPT -28%, TDP1 block 6% and DT40 TDP1 CPT inconclusive.
`COc1cccc(-c2cc(C(F)(F)F)n3nc(-c4ccc(C)cc4)cc3n2)c1` gave HepG2 viability -15%, TGFb inhibitor -13%, DT40 TDP1 no CPT -15%, TDP1 block -1% and DT40 TDP1 CPT -22%.
Screening Cc1nc2ncccn2c1-c1csc(Nc2ccccc2)n1 returned IL-1B inflam inh -1, HepG2 viability -25%, TGFb inhibitor inconclusive, DT40 TDP1 no CPT 18µM*, TDP1 block 5% and DT40 TDP1 CPT 16µM*.
CCN1CCN(c2cc(C)c3cc(NC(=O)c4ccncc4)ccc3n2)CC1 was read as IL-1B inflam inh 3, HepG2 viability -12%, TGFb inhibitor 4%, DT40 TDP1 no CPT inconclusive, TDP1 block 1% and DT40 TDP1 CPT inconclusive.
Screening COc1ccc(Cn2c(C3CC3)nc3ccc(NC(=O)c4cccnc4)cc3c2=O)cc1 returned IL-1B inflam inh -70*, HepG2 viability -13%, TGFb inhibitor -22%, DT40 TDP1 no CPT 10µM* and DT40 TDP1 CPT 7.3µM*.
`CCOc1ccccc1NC(=O)CC(c1ccc(F)cc1)N1Cc2ccccc2C1=O` (stereo not drawn) gave HepG2 viability -21%, TGFb inhibitor -23%, DT40 TDP1 no CPT 16µM*, TDP1 block 0% and DT40 TDP1 CPT 16µM*.
Screening Cn1nccc1C(=O)Nc1cccc(C(F)(F)F)c1 returned IL-1B inflam inh 21, HepG2 viability 4%, TGFb inhibitor -7%, DT40 TDP1 no CPT -6%, TDP1 block 3% and DT40 TDP1 CPT -12%.
Screening c1cncc(-c2nc(N3CCOCC3)c3ccccc3n2)c1 returned IL-1B inflam inh inconclusive, HepG2 viability -5%, TGFb inhibitor -6%, DT40 TDP1 no CPT 35µM*, TDP1 block -6% and DT40 TDP1 CPT inconclusive.
`CCc1cccc(N2C(=O)CS(=O)(=O)C23C(=O)N(Cc2ccccc2)c2ccc(C)cc23)c1` (stereo not drawn) gave HepG2 viability -25%, TGFb inhibitor 1%, DT40 TDP1 no CPT 18µM*, TDP1 block -1% and DT40 TDP1 CPT inconclusive.
Cc1csc2nc(CCNS(=O)(=O)c3ccccc3)cn12 was read as HepG2 viability 2%, TGFb inhibitor -5%, DT40 TDP1 no CPT 22%, TDP1 block 0% and DT40 TDP1 CPT -1%.
For CCCC1=Nc2cc(C(=O)NCCc3ccccc3)ccc2Sc2ccc(C)cc21 the results were HepG2 viability 2%, TGFb inhibitor inconclusive, DT40 TDP1 no CPT 6.5µM*, TDP1 block 0% and DT40 TDP1 CPT 4.6µM*.
Screening COc1ccccc1NS(=O)(=O)c1cccc(C(=O)N/N=C/c2cn(-c3ccccc3)nc2-c2ccccc2)c1 returned IL-1B inflam inh -4, HepG2 viability -2%, TGFb inhibitor -6%, DT40 TDP1 no CPT inconclusive, TDP1 block 2% and DT40 TDP1 CPT inconclusive.
